# Reference: PubChem BioAssay AID651768 (National Center for Advancing Translational Sciences (NCATS), 2012)
# Screen size: about 360,000 compounds; about 1,700 (0.47%) were called active. A call without a number means that no potency is given here. Roughly 2% stayed inconclusive and do not appear here. The sample holds actives, similar compounds and a random draw of the others, so the mix is not that of the screen. Calls follow the shape of the dose curve; as a rule, active = well fitted inhibition curve with a large enough effect; inconclusive = small, poorly fitted or top-dose-only effect; inactive = no such curve, though single readings can be large or run the other way.
# Target: Bifunctional 3'-5' exonuclease/ATP-dependent helicase WRN (Homo sapiens) (UniProt Q14191)
# Assay: qHTS for Inhibitors of WRN Helicase; also: nearly all actives have a fitted effect of over 55% in size
# Conditions: WRN helicase unwinding, fluorescent forked duplex, kinetic; series mostly up to 114 µM
# How it was run: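 Primary qHTS, 1536-well format. 20 nM WRN + compound, 15 min RT; start with 100 nM forked fluorophore/quencher duplex, 2 mM ATP (final); kinetic read ex 525/em 598 nm.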
# Potency is read from the fitted curve at half-maximal effect.
# Bifunctional 3'-5' exonuclease/ATP-dependent helicase WRN (Homo sapiens), sequence (Q14191 whole entry, looked up): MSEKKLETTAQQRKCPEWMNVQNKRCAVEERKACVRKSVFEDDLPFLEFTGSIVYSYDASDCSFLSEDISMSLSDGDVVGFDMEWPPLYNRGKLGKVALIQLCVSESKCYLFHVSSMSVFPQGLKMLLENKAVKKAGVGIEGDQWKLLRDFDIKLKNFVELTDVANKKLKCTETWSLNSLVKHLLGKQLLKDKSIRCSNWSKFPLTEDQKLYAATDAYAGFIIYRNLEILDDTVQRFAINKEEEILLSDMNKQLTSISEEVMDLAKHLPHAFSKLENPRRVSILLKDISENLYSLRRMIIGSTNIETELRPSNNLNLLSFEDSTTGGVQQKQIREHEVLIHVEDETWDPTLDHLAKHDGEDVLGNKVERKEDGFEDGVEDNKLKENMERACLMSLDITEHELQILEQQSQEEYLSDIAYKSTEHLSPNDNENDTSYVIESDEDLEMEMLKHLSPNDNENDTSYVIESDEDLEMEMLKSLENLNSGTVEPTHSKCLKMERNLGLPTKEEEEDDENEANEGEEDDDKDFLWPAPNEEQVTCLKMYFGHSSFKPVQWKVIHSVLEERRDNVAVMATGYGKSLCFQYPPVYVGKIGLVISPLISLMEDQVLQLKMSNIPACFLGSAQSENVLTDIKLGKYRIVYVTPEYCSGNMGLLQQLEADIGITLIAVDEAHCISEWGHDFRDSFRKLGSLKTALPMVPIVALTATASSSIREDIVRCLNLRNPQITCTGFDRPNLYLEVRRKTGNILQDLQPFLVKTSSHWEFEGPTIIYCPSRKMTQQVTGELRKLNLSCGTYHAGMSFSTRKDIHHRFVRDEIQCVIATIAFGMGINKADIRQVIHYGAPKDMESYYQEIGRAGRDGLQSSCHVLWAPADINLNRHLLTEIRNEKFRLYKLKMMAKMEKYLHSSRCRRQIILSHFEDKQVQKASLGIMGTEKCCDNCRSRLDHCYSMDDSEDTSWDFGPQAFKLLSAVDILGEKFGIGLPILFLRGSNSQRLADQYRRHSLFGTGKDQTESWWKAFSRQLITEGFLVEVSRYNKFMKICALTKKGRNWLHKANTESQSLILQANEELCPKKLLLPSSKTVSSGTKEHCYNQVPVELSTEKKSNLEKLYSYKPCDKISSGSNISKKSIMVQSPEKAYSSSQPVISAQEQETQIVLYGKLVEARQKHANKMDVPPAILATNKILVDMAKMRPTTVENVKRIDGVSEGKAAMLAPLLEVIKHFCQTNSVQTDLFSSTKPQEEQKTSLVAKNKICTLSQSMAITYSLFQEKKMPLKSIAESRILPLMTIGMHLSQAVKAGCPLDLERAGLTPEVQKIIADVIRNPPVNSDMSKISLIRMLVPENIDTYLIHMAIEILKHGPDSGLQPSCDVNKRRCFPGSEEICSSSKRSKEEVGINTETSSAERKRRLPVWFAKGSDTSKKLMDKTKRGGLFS
row,Structure (SMILES),Potency
1,COC(=O)[C@@]12C[C@@H](CC(=O)NCc3cccc(C(F)(F)F)c3)C(=O)N(Cc3ccco3)C1=CCC(C)(C)C2,inactive
2,O=C(NNc1c2ccccc2nc2ccccc12)c1cc2ccccc2cc1O,inactive
3,COc1ccc([C@H]2CC(=O)C[C@@H](CCn3cc(CC4CCCC4)nn3)O2)cc1,inactive
4,Cc1ccc(NC(=O)Cn2sc3ccccc3c2=O)cc1,inactive
5,CC(=O)Nc1cccc(-c2cc3nc(NCc4cccnc4)n(C)c(=O)c3s2)c1,inactive
6,COC(=O)CCCCC1=CCC2C(=O)C=C(O)C2C1 (stereo not given),50.1 µM (active)
7,Nc1ccc2nc3c(=O)[nH]c(=S)[nH]c3nc2c1,7.08 µM (active)
8,COc1ccc(CN2CCC(C)(Oc3cccc(F)c3)C2)c2ccccc12 (stereo not given),inactive
9,CC(=O)NC(c1ccccc1)c1nc(-c2cccc(C(C)C)c2)cs1 (stereo not given),inactive
10,C#CCOCCOCCOCCNc1nc(N2CCN(C(=O)[C@H](CO)n3cc([C@@H](N)C(C)C)nn3)CC2)nc(N2CCN(C(=O)[C@H](CCC(=O)O)n3cc([C@@H](N)[C@H](C)CC)nn3)CC2)n1,inactive
11,CCOc1ncccc1C(=O)NNC(=O)c1cccc(S(=O)(=O)Nc2ccccc2OC)c1,inactive
12,COc1ccc(NCc2nnc(SCc3ccccc3)n2-c2ccc(OC)cc2)cc1,inactive
13,O=C(Cc1ccc([N+](=O)[O-])cc1)N/N=C/c1ccco1,inactive
14,N#Cc1c(-c2cccs2)nc(SCC(=O)c2ccc(Br)cc2)[nH]c1=O,50.1 µM (active)
15,Cc1cccc(N2CC(C)Cn3c2nc2c3c(=O)n(CC(=O)OCc3ccccc3)c(=O)n2C)c1 (stereo not given),inactive
16,CC(C)c1ccc(NC(=O)CCN2C(=O)c3ccc([N+](=O)[O-])cc3C2=O)cc1,inactive
17,CC(=O)Nc1cncc(-c2ccccc2CO)n1,inactive
18,O=C(Nc1cccc([N+](=O)[O-])c1)N1CCc2ccccc2C1,inactive
19,CCCCn1c(SCc2ncc(-c3ccccc3)o2)nc2cc(S(N)(=O)=O)ccc21,inactive
20,COc1cc(/C=C/C(=O)OCC(=O)NC(=O)NCc2ccccc2)ccc1OCC#N,inactive
21,O=C(Nc1nnc(SCc2ccccc2Cl)s1)c1cccc([N+](=O)[O-])c1,inactive
22,O=c1nc2s/c(=C\c3ccco3)c(=O)n2nc1Cc1ccccc1,35.5 µM (active)
23,C#CCOCCOCCOCCNc1nc(N2CCN(C(=O)[C@H](CCCCN)n3cc([C@@H](N)C(C)CC)nn3)CC2)nc(N2CCN(C(=O)[C@H](Cc3ccc(O)cc3)n3cc([C@@H](N)C(C)CC)nn3)CC2)n1 (stereo not given in full),inactive
24,O=C(NC1CCCCC1)C(c1cc2ccccc2o1)n1c(=O)c(-c2ccco2)nc2ccccc21 (stereo not given),inactive
25,COc1cc(/C=C2/SC(=S)N(Cc3ccccc3)C2=O)cc(OC)c1O,10 µM (active)

row,Structure (SMILES),Potency
1,COc1ccc(OC)c(/C=N/NC(=O)c2ccc[n+](CC(=O)c3ccccc3)c2)c1,inactive
2,O=c1[nH]c2ccccc2n2c(-c3ccccc3)nnc12,20 µM (active)
3,COc1ccc2c(c1)C(=C(C#N)C#N)C(=O)N2CCc1ccccc1,50.1 µM (active)
4,CC(=O)Nc1ccc(Nc2c3ccccc3nc3ccccc23)cc1,25.1 µM (active)
5,Cc1ccc(S(=O)(=O)N(c2cccc(C)c2)C2CCS(=O)(=O)C2)cc1 (stereo not given),inactive
6,CCCCN(C(=O)C(CCSC)N1C(=O)c2ccccc2C1=O)c1c(N)n(CCC)c(=O)[nH]c1=O (stereo not given),inactive
7,O=C(CN1C(=O)c2cccc3cccc(c23)C1=O)N1CCCCC1,inactive
8,C[C@H]1CN([C@@H](C)CO)C(=O)c2cc(-c3ccccc3F)cnc2O[C@H]1CN(C)C(=O)C1CCOCC1,inactive
9,CN(C)c1ccc(CSc2ccccc2)cc1,inactive
10,CCc1cc(C(c2ccccc2OC)N2CCOCC2)c(NC(=O)c2ccccc2)s1 (stereo not given),inactive
11,CCCCOCCCNC(=O)C[C@@H]1C[C@@]2(C(=O)OCC)CCCC=C2N(CCC2=CCCCC2)C1=O,inactive
12,O=C(Nc1ccccc1Cl)c1ccccc1S(=O)(=O)c1ccccc1[N+](=O)[O-],inactive
13,COc1ccc(S(=O)(=O)N2CCC(C(=O)OCC(=O)c3ccccc3)CC2)cc1[N+](=O)[O-],inactive
14,COc1cccc(/C=N/NC(=O)C(=O)N2CCCC2)c1,inactive
15,CCOc1cnc(C(=O)NNC(=O)c2ccccc2Br)o1,inactive
16,CSc1c(SCc2ccccc2)cnn(Cc2ccccc2)c1=O,inactive
17,COc1ccc2[nH]c3c(C)c4cc[n+](C)cc4c(C)c3c2c1,22.4 µM (active)
18,Cc1ccc(S(=O)(=O)NC[C@H]2O[C@@H](n3cnc4c(N)ncnc43)[C@H](O)[C@@H]2O)s1,inactive
19,Cc1[nH]c2ccccc2c1C(=O)c1cc([C@H](NC(=O)OC(C)(C)C)C(C)C)sc1N,inactive
20,COCCN1C(=O)c2oc3c(C)cc(C)cc3c(=O)c2C1c1cccc(O)c1 (stereo not given),inactive
21,CN(C)c1nc(Nc2ccc(Cl)c(Cl)c2)nc(N(C)C)n1,79.4 µM (active)
22,Cc1ccc(C(=O)NNC(=O)OC(C)(C)C)c(Cl)c1,inactive
23,OC(c1ccccc1)(c1ccccc1)C1CCN(CCCOc2ccccc2)CC1,inactive
24,CCc1ccc2nc3sc(C(=O)Nc4nnc(CC)s4)c(N)c3cc2c1,22.4 µM (active)
25,CCCCN1C(=O)/C(=C(/C#N)C(N)=O)c2ccccc21,inactive
